Data published in the supplement of paper PMC13380429.

Each compound was assayed on Vero E6 infected with SARS-CoV-2 (assay: morphology score (similarity to uninfected cells); higher = more like uninfected cells). Details: 24 h.

Point of comparison: O=C(c1ccc(OCCCc2c[nH]cn2)cc1)C1CC1 [ciproxifan] (10 µM), morphology score 0.181. Against it:
- O=C1Nc2ccccc2C2(CCN(CCc3ccc(C(F)(F)F)cc3)CC2)O1 (10 µM) — lower, -0.158
- O=c1sn(-c2cccc3ccccc23)c(=O)n1Cc1ccccc1 [tideglusib] (10 µM) — lower, 0.109
- Cc1ccc(C(=O)Nc2ccc(S(=O)(=O)O)c3cc(S(=O)(=O)O)cc(S(=O)(=O)O)c23)cc1NC(=O)c1cccc(NC(=O)Nc2cccc(C(=O)Nc3cc(C(=O)Nc4ccc(S(=O)(=O)O)c5cc(S(=O)(=O)O)cc(S(=O)(=O)O)c45)ccc3C)c2)c1 [suramin] (10 µM) — lower, 0.13
- CC(C)(C)c1ccc(S(=O)(=O)NCc2ccc(C(=O)Nc3cccnc3)cc2)cc1 (0.833333 µM) — lower, 0.0631
- Clc1ccc(COC(Cn2ccnc2)c2ccc(Cl)cc2Cl)c(Cl)c1 (stereo not given) [miconazole] (10 µM) — lower, -0.274
- CCc1ccc(C(=O)C(C)CN2CCCCC2)cc1 (stereo not given) [eperisone] (10 µM) — higher, 0.374
- N=C(N)NCCC[C@@H](N)C(=O)N[C@@H](CCCNC(=N)N)C(=O)N1CCC[C@H]1C(=O)N1C[C@H](O)C[C@H]1C(=O)NCC(=O)N[C@@H](Cc1cccs1)C(=O)N[C@@H](CO)C(=O)N1Cc2ccccc2C[C@@H]1C(=O)N1[C@H](C(=O)N[C@@H](CCCNC(=N)N)C(=O)O)C[C@@H]2CCCC[C@@H]21 [icatibant-acetate] (10 µM) — lower, 0.105
- O=C(N/N=C/c1ccc(O)c(O)c1)c1cc2ccccc2cc1O [dynasore] (10 µM) — lower, -0.107
- C=CCN1CC[C@]23c4c5ccc(O)c4O[C@H]2/C(=N/NC(=O)c2ccccc2)CC[C@@]3(O)[C@H]1C5 [naloxone-benzoylhydrazone] (10 µM) — lower, 0.0722
- CC(C(=O)O)c1cccc(C(=O)c2ccccc2)c1 (stereo not given) [ketoprofen] (10 µM) — lower, 0.173
- N[C@@H](C(=O)N[C@@H]1C(=O)N2C(C(=O)O)=C(Cl)CS[C@H]12)c1ccccc1 [cefaclor] (10 µM) — lower, 0.0453
- CC(C)(O)C(=O)Nc1ccc([N+](=O)[O-])c(C(F)(F)F)c1 [2-hydroxyflutamide] (10 µM) — lower, 0.0933
- Cc1ccccc1-n1c(Cn2ncc3c(N)ncnc32)nc2cccc(C)c2c1=O (10 µM) — higher, 0.373
- CC1(C)O[C@H]2CC(=O)OC[C@]23[C@H]2CC[C@@]4(C)[C@H](c5ccoc5)OC(=O)[C@H]5O[C@]54[C@]2(C)C(=O)C[C@@H]13 [limonin] (10 µM) — higher, 0.289
- CCCCOc1ccc(C(=O)CCN2CCCCC2)cc1 [dyclonine] (10 µM) — higher, 0.347
- Cc1oc(=O)oc1CN1CCN(c2cc3c(cc2F)c(=O)c(C(=O)O)c2n3C(C)S2)CC1 (stereo not given) [prulifloxacin] (10 µM) — higher, 0.197
- CCCC(=O)O[C@]1(C(=O)CO)CC[C@H]2[C@@H]3CCC4=CC(=O)CC[C@]4(C)[C@H]3[C@@H](O)C[C@@]21C [hydrocortisone-butyrate] (10 µM) — lower, -0.0651
- Cc1c(F)cc(C(=O)NC2CC2)cc1-c1ccc(C(=O)NCC(C)(C)C)cn1 [losmapimod] (10 µM) — lower, 0.0455
- CC(C)OC(=O)CNC(=O)[C@H](CS)NC(=O)CC[C@H](N)C(=O)O [glutathione-monoisopropyl-ester] (10 µM) — lower, 0.0539
- CNCCC=C1c2ccccc2CCc2ccccc21 [nortriptyline] (0.833333 µM) — lower, -0.1
- Fc1ccc(-c2nc3n(c2-c2ccncc2)CCS3)cc1 (10 µM) — higher, 0.209
- CCCCOc1ccc(-c2cncc(C(=O)NCc3cccnc3N3CCOCC3)c2)cc1Cl (10 µM) — lower, -0.147
- Cc1ccccc1NC(=N)Nc1ccccc1C [ditolylguanidine] (10 µM) — lower, -0.286
- CC(C)=CCC/C(C)=C/CC/C(C)=C/CCC(=O)OC/C=C(\C)CCC=C(C)C [geranyl-farnesylacetate] (10 µM) — lower, -0.0168
- Cc1ccccc1C(C(=O)NC1CCCCC1)N(C(=O)Cn1ccnc1C)c1cccc(F)c1 (stereo not given) (10 µM) — lower, 0.177
- O=C(Nc1ccc(CN2CCOCC2)cc1)c1ccc(-c2cccc(Cl)c2)o1 (10 µM) — higher, 0.194
- Oc1ccc(Cl)c2cccnc12 [cloxyquin] (10 µM) — lower, -0.13
- CC(C)(CC(=O)N1CCCC1)NCC(=O)N1C[C@@H](F)C[C@H]1C#N (10 µM) — lower, 0.0148
- CC(=O)Nc1ccc(OC(C)=O)cc1 [diacetamate] (10 µM) — lower, 0.116
- CNc1ncnc2c1ncn2[C@@H]1O[C@H](CO)[C@@H](O)[C@H]1O [N6-methyladenosine] (10 µM) — lower, -0.0577
- c1ccc2c(c1)CN1CCCC1=N2 [desoxypeganine] (10 µM) — lower, 0.169
- c1ccc2c(c1)CCCC2C1=NCCN1 (stereo not given) [tetrahydrozoline] (0.833333 µM) — lower, 0.00054
- Cn1c(=O)cc(N2CCC[C@@H](N)C2)n(Cc2cc(F)ccc2C#N)c1=O [trelagliptin] (10 µM) — higher, 0.194
- N[C@@H]1c2cccnc2[C@H](OC(=O)N2CCC(n3c(=O)[nH]c4ncccc43)CC2)CC[C@H]1c1cccc(F)c1F [rimegepant] (10 µM) — lower, 0.177
- Cc1ccc(NC(=O)c2ccc(CN3CCN(C)CC3)cc2)cc1Nc1nccc(-c2cccnc2)n1 [imatinib] (10 µM) — higher, 0.738
- COc1cc(/C=C/C(=O)CC(=O)/C=C/c2ccc(O)c(OC)c2)ccc1O [curcumin] (10 µM) — higher, 0.548
- N[C@H]1C[C@@H]1c1ccccc1 (racemic) [tranylcypromine] (10 µM) — lower, 0.0679
- O=C(O)CCCCCCNC1c2ccccc2CCc2ccccc21 [amineptine] (10 µM) — lower, 0.118
- CC(C)(NS(=O)(=O)c1ccc(Oc2ccc(F)cc2)cc1)C(=O)NO (10 µM) — higher, 0.193
